The values below come from PubChem BioAssay (NCATS).

Structures are written as SMILES. Several values for one entry are separate records, joined by “and”; a condition that tells them apart may be missing. Identical values can stand only once. Results filed as inconclusive are left out. A number with no mark means an inactive call. Activity calls are given as the source filed them. The call rests on the fitted dose curve; in most records, active means well fitted curve in the direction sought with a large enough effect; inconclusive means small, poorly fitted or top-dose-only effect, or another doubt; inactive means no such curve, though single readings can be large or run the other way.
On the % scale 0 is the no-effect control and ±100 the full control effect; potency means the concentration at half of the fitted maximal effect.

The nature of this assay: qHTS Assay for Identifying Gametocytocidal Compounds (AID 743244).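 On max response: actives lower the fluorescent signal which means gametocytes are killed.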 The following applies: P. falciparum 3D7 stage III-V gametocytes, alamarBlue, 72 h; max response: stronger effect = lower value. Summed up:
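Viability read-out was resazurin reduction (alamarBlue, 24 h) measured at Ex 525/Em 598 nm. Beforehand, late-stage (III-V) 3D7 P. falciparum gametocytes at 20,000 cells/well were incubated with compound 72 h at 37C under 5% CO2.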
As for `CN1C[C@H](C(=O)N[C@]2(C)O[C@@]3(O)[C@@H]4CCCN4C(=O)[C@H](Cc4ccccc4)N3C2=O)C[C@@H]2c3cccc4[nH]cc(c34)C[C@H]21`, the Potency is 2.35 µM (active).

Consider `CNC(=O)Oc1ccc2c(c1)[C@]1(C)CCN(C)[C@@H]1N2C`, for which the Potency was 11.2 µM (active) and 3.55 µM (active).

On to `O=C(Nc1ccc(Cl)cc1)Nc1ccc(Cl)c(Cl)c1`, for which the Potency is 15.8 µM (active) and 29.6 µM (active).

As for `CCCCC1C(=O)NC(=O)N(C2CCCCC2)C1=O` (stereo not given), the max response was -2.42%.

Regarding `O=C(Nc1ccc(Cl)cc1)Nc1ccc(Cl)c(C(F)(F)F)c1`, the Potency was 12.6 µM (active).

On to `Cc1c(Cl)c(=O)oc2cc(OP(=O)(OCCCl)OCCCl)ccc12`, for which the max response was 22.1%.

As for `C[C@@H]1O[C@@H](O[C@@H]2C=C3CC[C@@H]4[C@H](CC[C@]5(C)[C@@H](c6ccc(=O)oc6)CC[C@]45O)[C@@]3(C)CC2)[C@H](O)[C@H](O)[C@H]1O`, the max response was 11.2%.

Take `CN1C(=O)CN=C(c2ccccc2)c2cc(Cl)ccc21`: the max response was -5.96%.

For `COc1ccc2[nH]cc(CCN(C(C)C)C(C)C)c2c1`, the max response was -5.46%.

In the case of `CC(Cc1ccc2c(c1)OCO2)NO` (stereo not given), the max response is -6.74%.

Consider `O=C1NC2CCCCN2C12CCN(CCCN1c3ccccc3CCc3ccc(Cl)cc31)CC2` (stereo not given), for which the Potency is 22.4 µM (active).

Consider `Cc1nnc2n1-c1sc(CCc3ccc(CC(C)C)cc3)cc1C(c1ccccc1Cl)=NC2C` (stereo not given), for which the max response was -7.02%.

As to `CCN(CC)C(C)C(=O)c1ccccc1` (stereo not given), the max response is 2.91%.

With `CC(C)[N+](C)(CCC(C(N)=O)(c1ccccc1)c1ccccc1)C(C)C`, the max response is 0.0209%.

On to `C[C@]12CC[C@H](O)CC1=CC[C@@H]1[C@@H]2CC[C@]2(C)C(=O)CC[C@@H]12`, for which the max response was -7.96%.

As for `CC(Cc1ccccc1)NCc1ccccc1Cl` (stereo not given), the max response is 9%.

With `NC(N)=N/N=C/c1c(Cl)cccc1Cl`, the Potency was 3.55 µM (active).

With `CCC1(c2cccc(O)c2)CCCCN(C)C1` (stereo not given), the max response was 11.4%.

For `CC[C@H]1C[C@@H]2C[C@H]3c4[nH]c5ccc(OC)cc5c4CCN(C2)[C@@H]13`, the max response was 5.97%.

For the compound `C[C@]12C=CC(=O)C=C1CC[C@@H]1[C@@H]2CC[C@@]2(C)[C@H]1CC[C@]2(C)O`, the max response is -4.85%.

As for `C=CC[C@]1(O)CC[C@H]2[C@@H]3CCC4=CC(=O)CCC4=C3C=C[C@@]21C`, the max response was 1.81%.

As for `ClC1=C(Cl)C2(Cl)C(CBr)CC1(Cl)C2(Cl)Cl` (stereo not given), the max response is -1.6%.

Turning to `CCCC[N+]1(C)[C@@H]2CC(OC(=O)[C@H](CO)c3ccccc3)C[C@H]1[C@@H]1O[C@@H]12` (stereo not given in full), the max response is 5.95%.

Consider `CC(C)NCC(O)c1ccc(N)c(C#N)c1` (stereo not given), for which the max response is 9.7%.

With `CC[C@H]1C[C@H]2[C@@H]3CCC4=CC(=O)CC[C@@H]4[C@H]3CC[C@]2(C)[C@H]1O`, the max response is -17.8%.

Turning to `C#C[C@]1(O)CC[C@H]2[C@@H]3CCC4=CC(=O)CCC4=C3C=C[C@@]21CC`, the max response was -5.06%.

Consider `CC(C)=CCN1CC[C@@]2(C)c3cc(O)ccc3C[C@@H]1[C@@H]2C`, for which the max response was -13.8%.

With `Cc1ncc2n1-c1ccc(Cl)cc1C(c1ccccc1F)=NC2`, the max response was -2.43%.

For `CC(C)C(Br)C(=O)NC(N)=O` (stereo not given), the max response was 6.08%.

Regarding `COc1cc(C[C@@H](C)N)c(OC)cc1Br`, the max response is 0.803%.

For `CCN(CC)Cc1nccn1-c1ccc([N+](=O)[O-])cc1C(=O)c1ccccc1Cl`, the Potency is 16.6 µM (active).

With `Cc1nc2ccccc2c(=O)n1-c1ccccc1Cl`, the max response was 1.05%.

As to `CN1C(=O)CN=C(c2ccccc2)c2cc([N+](=O)[O-])ccc21`, the max response is 4.86%.

Take `COc1cc(CC(C)N)cc2c1OCO2` (stereo not given): the max response was -6.22%.

As to `CC(C)(C)OC(=O)c1ncn2c1[C@@H]1CCCN1C(=O)c1c(Br)cccc1-2`, the max response is 3.06%.
